± gives the standard deviation. Over roughly 6,200 sequences, “pre-steady-state target cleavage rate” has its median near 0.29; the highest 2% begin near 2. Only a selection was taken, and the highest values are over-represented in it overall.
Each sequence was assayed on MIWI (PIWIL1) piRISC loaded with piRNA #1 (30 nt) (assay: pre-steady-state target cleavage rate (min^-1); MIWI and MILI are mouse PIWI proteins and EfPiwi is from a freshwater sponge; tags in brackets are library labels; higher = faster piRNA-guided slicing of the target). Conditions: guide: piRNA #1 5'p-UGAGGUAGUAGGUUGUAUAGUAUCCAGAGG; auxiliary factor: 500 nM mouse GTSF1.
Summary of the method: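 The pre-steady-state cleavage rate was obtained by Cleave-'n-Seq with a burst-and-steady-state fit. A transcribed, DNA-blocked target RNA library (0.1 nM) was mixed with 1 nM active affinity-purified piRISC carrying one synthetic guide, with or without 500 nM GTSF1 partner protein, in HEPES–potassium acetate buffer at 33 °C for 0–8 or 0–960 min. Uncleaved targets were sequenced and normalised to depth and to weakly complementary targets, with three trials pooled and k3 capped at 0.0001 min^-1.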

Sequence	pre-steady-state target cleavage rate
CCUUGGAUACUAUACAACCUACUACCUCA	2.26 ± 0.14
GCUCCUGGAUACUAUACAACCUACUACCUCA	2.13 ± 0.11
GGACUUGAUACUAUACAACCUACUACCUCA	1.73 ± 0.12
GCACUGGAUUCUAUACAACCUACUACCUCA	1.85 ± 0.096
GGAGACCUUACUAUACAUGGUACUACCUCA	0.00452 ± 0.0025
GCUCACCAUACUAUACAACCUACUACCUCA	1.87 ± 0.13
CCUCUGCAUACUAUACAACCUACUACCACA	2.37 ± 0.19
GCUCUGGAUAGAUUACAACCUACUACCUCA	0.735 ± 0.048
CUCUCUGGAUACUAUACAACCUACUACCUCA	2.1 ± 0.13
GCUCAGGAUACUAUACAACCUACAACCUCA	0.866 ± 0.076
GGAGAGGAUACUAUACAUCCUACUUCCUCA	0.0568 ± 0.0099
GCUCUGGUUACUAUACAACCUACUACCUCA	2.1 ± 0.12
GGAGUGGAGACUAUACAACCUACUACCUCA	1.65 ± 0.099
GCUCUCGAUACUAUACAACCUACUACCACA	2.17 ± 0.15
CCUCUAGAUACUAUACAACCUACUACCUCA	2.2 ± 0.13
GCUCUCGAUACUAUACAACCUUCUACCUCA	0.639 ± 0.034
CCUCUGGAUACUAUACAACCUACUACACUCA	0.874 ± 0.073
GCUCUGGAUACUUAUACAACCUACUACCUCA	1.53 ± 0.084
GGACUGGAUACUAUACAACCUAGAACCUCA	0.0154 ± 0.004
GCUUGGAUACUAUACAACCUACUACCUCA	1.87 ± 0.12
CCUCUGGAUACUAUACAACCUAACUACCUCA	0.0333 ± 0.0068
GGAGACCUAUCUAUACAACCUACUACCUGA	0.516 ± 0.057
CCUCUGGAUACUAUAGAACCUACAACCUCA	0.0249 ± 0.007
GGAGAGGAUACUAUACAACCUUCUAGCUCA	0.0222 ± 0.0082

Sequence	pre-steady-state target cleavage rate
GGAGACCUAUGAUAUGUACCAACAACCUCA	< 0.0001
GCUCUCGAUACUAAACAACCUACUACCUCA	1.81 ± 0.12
GGAGACCUAUGUAUAGAACCUUCUACCUCA	0.0033 ± 0.0012
GGAGAGUGAUACUAUACAACCUACUACCUCA	2.1 ± 0.15
GGUCUGGAUAUUAUACAACCUACUACCUCA	1.98 ± 0.12
GGACUAGAUACUAUACAACCUACUACCUCA	1.77 ± 0.1
GGUCUGGAAACUAUACAACCUACUACCACA	0.461 ± 0.05
CCUGUGGAUACUAUACAACCUACAACCUCA	0.383 ± 0.043
GGUCUGGUUACUAUACAACCUACUACCACA	0.747 ± 0.068
CCUCUGGAUACUAUACAACCUACUACCUACA	1.79 ± 0.096
GCUCUGGAUAGUAUACAACCUACUACCUGA	0.324 ± 0.045
GCUCUCGAUUCUAUACAACCUACUACCUCA	2.09 ± 0.12
CCUCUCGGAUACUAUACAACCUACUACCUCA	2.06 ± 0.15
GCUCUGGAUACUAUACAACCUCUACCUCA	0.00616 ± 0.003
GGAGACCAUACUAUACAACCUACUUCCUCA	0.666 ± 0.054
GGAGACCAUUCUUUACAACCUACUACCUCA	0.387 ± 0.059
CCUCUGGAUAUUAUACAACCUACUACCUCA	2.15 ± 0.12
GGAGACGAUACUAUACUAGCUACUACCUCA	0.579 ± 0.048
GGACUGGAUACAAUACAAGCUACUACCUCA	0.683 ± 0.041
GGAGACCAUACUUACAACCUACUACCUCA	0.269 ± 0.028
GGAGACCAUACUAUUCAACCUACUACCACA	1.05 ± 0.078
GGCCUGGAUACUAUACAACCUACUACCUCA	1.74 ± 0.098
GCUAUGGAUACUAUACAACCUACUACCUCA	1.93 ± 0.092
CCUCUGGAUACUAUACAACCUCCUACCUCA	1.32 ± 0.068

Sequence	pre-steady-state target cleavage rate
GGUUGGAUACUAUACAACCUACUACCUCA	1.78 ± 0.1
CCUCUGGAUACUAUCAACCUACUACCUCA	1.82 ± 0.12
GCGCUGGAUACUAUACAACCUACUACCUCA	1.85 ± 0.1
GGUCUGGAUACUAUACAACCUACUACCUCC [g2:g28:cont:t1C]	1.54 ± 0.11
CCCUGGAUACUAUACAACCUACUACCUCA	2.52 ± 0.18
GGAGACGAUAGUAUACUACCUACUACCUCA	0.67 ± 0.071
GGAGACCAUAACUAUACAACCUACUACCUCA	1.24 ± 0.089
GGAGAGCAUACUAUACAACGUACUACCUCA	0.557 ± 0.036
GGAGAGGAAACUAUACAUCCUACUACCUCA	1.19 ± 0.074
GGACUCGAUUCUAUACAACCUACUACCUCA	1.61 ± 0.14
GGAGUGGAUACUAAACAACCUACUUCCUCA	0.0286 ± 0.0079
GGAGACGAUACUAUACAACCUACUACCUCG [g2:g24:cont:t1G]	1.1 ± 0.063
GCUCUGGAUACUAUACAACCUAUCUACCUCA	0.356 ± 0.028
GGUCAGGAUACUAUACAUCCUACUACCUCA	1.54 ± 0.079
GGUCUUGGAUACUAUACAACCUACUACCUCA	1.87 ± 0.11
CCUCUGGAUACUAUACAACCUACUACCUCA [g2:g30:cont:t1A]	1.96 ± 0.12
CCUCUGGAUACUAUACAACCACUACCUCA	0.033 ± 0.0096
CCUCGGGAUACUAUACAACCUACUACCUCA	2.3 ± 0.16
GCUCUGGAUACUAAAGAACCUACUACCUCA	1.17 ± 0.087
CCUCUGGAUACUAUUCAACCUACAACCUCA	1.62 ± 0.13
GCUCUGGUUACUAUACAACCUACUACCACA	2.3 ± 0.24
CCUCUGGAUACUAUACUACCUACUACCACA	1.68 ± 0.12
GCUCUGGCAUACUAUACAACCUACUACCUCA	2.17 ± 0.12
GGAGACCUUUCUAUACAACCUAGUACCUCA	0.238 ± 0.034

Sequence	pre-steady-state target cleavage rate
GGUCUGGAUACUAUACAACCUACUACCUCCA	2.06 ± 0.12
CCUCUGGAUACCUAUACAACCUACUACCUCA	1.18 ± 0.072
GCUCUCCUUACUAUACAACCUACUACCUCA	1.85 ± 0.12
GGAGACCUAUCUAUACAACCUACUACACUCA	0.634 ± 0.061
GGAGUGCAUUCUAUACAACCUACUACCUCA	1.32 ± 0.11
CCUCUGGUUACUUUACAACCUACUACCUCA	2.24 ± 0.16
CCUCUGGAUACUAUACAACCCUACUACCUCA	0.00658 ± 0.0036
CCUCUGCAUACUAUACAACCUACUACCUCA	2.01 ± 0.12
GGAGACGAUACUAUACAACAUACUACCUCA	1.16 ± 0.077
CCUCAGGAUACUAUUCAACCUACUACCUCA	2.22 ± 0.14
GGAGUGGAUUCUAUACAACCUACUACGUCA	0.522 ± 0.048
GGAGAUGAUACUAUACAACCUACUACCUCA	1.86 ± 0.095
CCUCUCGAUACUAUACAACCUACUACCUGA	0.985 ± 0.087
GGUCUGGAUACUAUACAACGUUCUACCUCA	0.117 ± 0.014
GCUCUUGAUACUAUACAACCUACUACCUCA	2.03 ± 0.11
GGAGAGGGUACUAUACAACCUACUACCUCA	1.17 ± 0.051
GGAGACCUAACUAUACAACCUAGUUCCUCA	0.0155 ± 0.0059
GCUCUGGAUACUAAACAACCUACAACCUCA	1.23 ± 0.089
GGACUGGAUUCUAUACAACCUACUACCUCA	1.63 ± 0.11
GGAGACCAUUCUAUACAACCUACAACCUCA	0.667 ± 0.075
GGAGACCUAACUAUACAACCUACUACCCCA	0.867 ± 0.099
GGAGAGGAAACUAUACAACGUACUACCUCA	0.27 ± 0.037
GCUCUGGAUACUAUUCAACCUACAACCUCA	1.3 ± 0.099
GGAGACCUAUGUAUACAAUCUACUACCUCA	0.0144 ± 0.0036

Sequence	pre-steady-state target cleavage rate
GGAGACCUAUCUAUACUACCUACUACCUCA	0.0899 ± 0.011
GGACUGCUUACUAUACAACCUACUACCUCA	1.54 ± 0.14
GGACAGGUUACUAUACAACCUACUACCUCA	1.9 ± 0.14
GCUCUGCAUACUAUACAACCUACAACCUCA	1.37 ± 0.12
GCUCUGGAAUACUAUACAACCUACUACCUCA	1.92 ± 0.1
GGACUGGAUAACUAUACAACCUACUACCUCA	1.11 ± 0.087
GGUCUGCAUUCUAUACAACCUACUACCUCA	1.51 ± 0.11
CCUCAGGAUACUAUACAACCUACUACCACA	2.43 ± 0.17
GGUCUGGUUACAAUACAACCUACUACCUCA	1.59 ± 0.12
CACUCUGGAUACUAUACAACCUACUACCUCA	2.09 ± 0.12
GCUCUGCAUACUAUACAACCUACUACGUCA	1.24 ± 0.086
CCUCUCGAUUCUAUACAACCUACUACCUCA	2.25 ± 0.15
GGUCAGGAUACUAAACAACCUACUACCUCA	1.74 ± 0.096
CCUCUGGAUACUAUACAACCUACCUACCUCA	1.8 ± 0.11
GGAGACCAAACUAUACAUCCUACUACCUCA	0.513 ± 0.06
GGAGUGGUUACUAUACAACGUACUACCUCA	0.386 ± 0.027
GGGCUGGAUACUAUACAACCUACUACCUCA	1.9 ± 0.12
GCCUGGAUACUAUACAACCUACUACCUCA	1.87 ± 0.11
CCUCGUGGAUACUAUACAACCUACUACCUCA	2.17 ± 0.16
GGAGAGGAUACUAUACAACCUACUACCUUA	1.28 ± 0.066
CCUCUCGAUACAAUACAACCUACUACCUCA	2.17 ± 0.14
GCUACUGGAUACUAUACAACCUACUACCUCA	2.14 ± 0.13
GGACUCGAUACUAUACAACCUACUACCUCA	1.69 ± 0.12
GGAGACCUAUCUAUACUACCUACAACCUCA	0.0031 ± 0.0021

Sequence	pre-steady-state target cleavage rate
GCUCUGAUACUAUACAACCUACUACCUCA	1.9 ± 0.12
GGAGACCUUAGUAUACUACCUACUACCUCA	0.0222 ± 0.0051
GAUCUGGAUACUAUACAACCUACUACCUCA	1.91 ± 0.097
GCACUGGAUACUAUACAACCAACUACCUCA	0.167 ± 0.017
CCUACUGGAUACUAUACAACCUACUACCUCA	2.04 ± 0.11
GGAGACCUAACUAUAGAACCUACUACCUGA	0.188 ± 0.066
GGUCUGCAUACAAUACAACCUACUACCUCA	1.45 ± 0.11
GGUCUGGAUACUAUGCAACCUACUACCUCA	1.73 ± 0.12
CCUCUGGAUACUAUAGAACCUACUACCUCA	0.664 ± 0.06
GCUCUGGAUACUAUACAACCUACUACCUCCA	2.15 ± 0.14
GGUCAGGAUACUAUACAACCUACUAGCUCA	0.255 ± 0.033
GGUCUGGAUACUAUACAACUUACUACCUCA	0.481 ± 0.028
CCUCUGGAUACUAUACAAACUACUACCUCA	1.27 ± 0.047
CCUCUGGAUACUAUUACAACCUACUACCUCA	1.82 ± 0.12
GGUGCUGGAUACUAUACAACCUACUACCUCA	1.85 ± 0.11
GCUGUGGUUACUAUACAACCUACUACCUCA	2 ± 0.13
GGAGACGAAAGUAUACAACCUACUACCUCA	0.527 ± 0.062
GGACUGGAUACUAUACAACCUACUACCUCC [g2:g27:cont:t1C]	1.42 ± 0.088
GGAGACCUAUCUAAACAACCUACAACCUCA	0.00335 ± 0.0022
CCUCUGGAUACUAUACAACCUACUACCUCU [g2:g30:cont:t1U]	2.36 ± 0.14
CCUCUGGAUACUAUACAACCUACUUCCACA	0.337 ± 0.05
CCUCUCGAUACUAUACAACCUACAACCUCA	1.34 ± 0.077
GCUCUGGAUACUAUGCAACCUACUACCUCA	1.84 ± 0.1
